Laboratory results as given in the supplement of paper PMC12494721.
Structures can show the parent of a compound that is named as a salt.

Key:
Conditions in all cases: incubation time: 27 h, anaerobic, 37 °C;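 for the amine columns active = adjusted P below 0.05 in both replicates with a change the same way and a mean fold change under 0.8 or over 1.25; inactive = the rest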
[1] = tested on: Clostridium sporogenes DSM 1664; assay: growth (OD595) fold change vs plate DMSO controls (fold change (ratio)); higher = more growth
Procedure, shortened: (§1)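 Growth is expressed as the fold change relative to the median of the DMSO control wells on each plate. Cultures in mGAM were grown anaerobically in 96-well plates for 27 h at 37 °C, shaken, and read at 595 nm. Readings were blank-subtracted, corrected for compound background with 20 µM compound solutions in water, and converted to OD with a calibration factor of 5. Fold changes above 1.5 were set to NA, and each value is the mean of 2 biological replicates.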

Escherichia coli IAI1 [2] = assay: as above
Procedure, shortened: as §1

[3] = tested on: Klebsiella aerogenes DSM 30053; assay: as above
Procedure, shortened: as §1

[4] = tested on: Ruminococcus gnavus DSM 108212; assay: as above
Procedure, shortened: as §1

[5] = tested on: Klebsiella aerogenes DSM 30053; assay: fold change of Histamine concentration vs plate DMSO controls (fold change (ratio)); higher = more amine produced, active = hit call of the paper (significant change in both replicates, either direction)
Procedure, shortened: (§2)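 Each value is the fold change relative to DMSO-only wells on the same plate. Four gut bacterial strains were grown anaerobically in mGAM at 37 °C for 27 h in 80 µL wells, starting at OD 0.1 before a 1:1 dilution, with compounds at 20 µM final (sweeteners 50 µM). Whole cultures were extracted with cold acetonitrile/methanol containing 0.1% formic acid, centrifuged, and amines were quantified by LC–triple-quadrupole MS (dynamic MRM) against external calibration curves with within-batch drift correction. Values are means of 2 biological replicates.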

[6] = tested on: Clostridium sporogenes DSM 1664; assay: fold change of Tryptamine concentration vs plate DMSO controls (fold change (ratio)); higher = more amine produced, active = hit call of the paper (significant change in both replicates, either direction)
Procedure, shortened: as §2

[7] = tested on: Ruminococcus gnavus DSM 108212; assay: as above
Procedure, shortened: as §2

Escherichia coli IAI1 [8] = assay: fold change of Putrescine concentration vs plate DMSO controls (fold change (ratio)); higher = more amine produced, active = hit call of the paper (significant change in both replicates, either direction)
Procedure, shortened: as §2

[9] = tested on: Klebsiella aerogenes DSM 30053; assay: as above
Procedure, shortened: as §2

Escherichia coli IAI1 [10] = assay: fold change of Cadaverine concentration vs plate DMSO controls (fold change (ratio)); higher = more amine produced, active = hit call of the paper (significant change in both replicates, either direction)
Procedure, shortened: as §2

[11] = tested on: Klebsiella aerogenes DSM 30053; assay: as above
Procedure, shortened: as §2

[12] = tested on: Ruminococcus gnavus DSM 108212; assay: fold change of 2-Phenylethylamine concentration vs plate DMSO controls (fold change (ratio)); higher = more amine produced, active = hit call of the paper (significant change in both replicates, either direction)
Procedure, shortened: as §2

| Compound | growth [1] | growth (Escherichia coli IAI1 [2]) | growth [3] | growth [4] | fold change of Histamine concentration [5] | fold change of Tryptamine concentration [6] | fold change of Tryptamine concentration [7] | fold change of Putrescine concentration (Escherichia coli IAI1 [8]) | fold change of Putrescine concentration [9] | fold change of Cadaverine concentration (Escherichia coli IAI1 [10]) | fold change of Cadaverine concentration [11] | fold change of 2-Phenylethylamine concentration [12] |
| --- | --- | --- | --- | --- | --- | --- | --- | --- | --- | --- | --- | --- |
| COc1cc(C(=O)NC2CCCNC2)cc(OC)c1OC (stereo unspecified) [Troxipide] (20 µM) | 0.822 | 1.02 | 0.99 | 0.845 | 0.989 (inactive) | 1.03 (inactive) | 1.06 (inactive) | 0.965 (inactive) | 0.983 (inactive) | 0.978 (inactive) | 0.996 (inactive) | 1.02 (inactive) |
| CC(=O)CC(c1ccccc1)c1c(O)c2ccccc2oc1=O (stereo unspecified) [Warfarin] (20 µM) | 1.08 | 1.21 | 0.97 | 1.12 | 1 (inactive) | 1.05 (inactive) | 0.84 (inactive) | 1.22 (inactive) | 0.989 (inactive) | 0.958 (inactive) | 0.984 (inactive) | 0.758 (inactive) |
| C(=C\c1ccccc1)/CN1CCN(C(c2ccccc2)c2ccccc2)CC1 [Cinnarizine] (20 µM) | 1.09 | 0.964 | 0.991 | 0.67 | 0.941 (inactive) | 0.969 (inactive) | 0.824 (inactive) | 0.993 (inactive) | 0.998 (inactive) | 0.991 (inactive) | 1 (inactive) | 0.878 (inactive) |
| O=C(Cn1c(=O)sc2ccc(Cl)cc21)N1CCN(CCO)CC1 [Tiaramide Hydrochloride] (20 µM) | 0.912 | 1 | 1 | 0.982 | 1.01 (inactive) | 1.08 (inactive) | 1.07 (inactive) | 0.959 (inactive) | 0.993 (inactive) | 0.963 (inactive) | 0.991 (inactive) | 1.13 (inactive) |
| N=c1nc(N2CCCCC2)cc(N)n1O [Minoxidil] (20 µM) | 0.888 | 0.963 | 1.03 | 0.722 | 0.98 (inactive) | 0.937 (inactive) | 1.01 (inactive) | 0.982 (inactive) | 0.987 (inactive) | 0.995 (inactive) | 1.01 (inactive) | 1.05 (inactive) |
| CC(=O)[C@H]1CC[C@H]2[C@@H]3C=CC4=CC(=O)CC[C@@]4(C)[C@@H]3CC[C@]12C [Dydrogesterone] (20 µM) | 1.08 | 0.983 | 0.99 | 0.994 | 1.03 (inactive) | 0.933 (inactive) | 0.978 (inactive) | 0.911 (inactive) | 1.01 (inactive) | 1.04 (inactive) | 0.983 (inactive) | 1 (inactive) |
| COc1cc2/c(=N/c3ccc(Br)cc3F)nc[nH]c2cc1OCC1CCN(C)CC1 [Vandetanib] (20 µM) | 1.15 | 1.07 | 1.06 | 0.995 | 1.01 (inactive) | 1.04 (inactive) | 1.11 (inactive) | 0.989 (inactive) | 0.907 (inactive) | 0.992 (inactive) | 1.1 (inactive) | 1.14 (inactive) |
| COCCOC(=O)C1=C(C)NC(C)=C(C(=O)OC(C)C)C1c1cccc([N+](=O)[O-])c1 (stereo unspecified) [Nimodipine] (20 µM) | 0.946 | 0.814 | 1.03 | 0.991 | 0.947 (inactive) | 0.965 (inactive) | 0.909 (inactive) | 0.889 (inactive) | 0.99 (inactive) | 1.09 (inactive) | 1.01 (inactive) | 0.903 (inactive) |
| C[N+]1(C)CCC(=C(c2ccccc2)c2ccccc2)CC1 [Diphemanil methylsulfate] (20 µM) | 1.04 | 1.02 | 1.07 | 0.984 | 0.94 (inactive) | 1.17 (inactive) | 1.01 (inactive) | 0.958 (inactive) | 0.962 (inactive) | 1.02 (inactive) | 1.02 (inactive) | 1.06 (inactive) |
| CCCC(=O)Nc1ncnc2c1ncn2[C@@H]1O[C@@H]2COP(=O)(O)O[C@H]2[C@H]1OC(=O)CCC [Bucladesine sodium salt] (20 µM) | 0.934 | 1.16 | 1.04 | 0.964 | 0.931 (inactive) | 0.976 (inactive) | 0.984 (inactive) | 1.06 (inactive) | 0.983 (inactive) | 1 (inactive) | 1.01 (inactive) | 0.975 (inactive) |
| NCCCCCC(=O)O [Aminocaproic acid] (20 µM) | 0.927 | 1.04 | 1.04 | 1.06 | 0.969 (inactive) | 1.08 (inactive) | 1.04 (inactive) | 1.11 (inactive) | 0.996 (inactive) | 0.983 (inactive) | 1.02 (inactive) | 1.09 (inactive) |
| C[C@]12CC[C@@H]3c4ccc(O)cc4CC[C@H]3[C@@H]1CCC2=O [Estrone] (20 µM) | 1.03 | 1.02 | 1.03 | 1.01 | 1.07 (inactive) | 1.06 (inactive) | 0.894 (inactive) | 1.04 (inactive) | 1.02 (inactive) | 1.02 (inactive) | 1.01 (inactive) | 0.884 (inactive) |
| CCC(C)(C)c1ccc(CC(C)CN2C[C@@H](C)O[C@@H](C)C2)cc1 (stereo partly specified) [Amorolfine hydrochloride] (20 µM) | 1.07 | 0.995 | 1.01 | 0.849 | 1.01 (inactive) | 0.989 (inactive) | 0.868 (inactive) | 1.03 (inactive) | 1 (inactive) | 1.02 (inactive) | 0.997 (inactive) | 0.88 (inactive) |
